For test [1], the target named is Cytochrome P450 1A2 (Homo sapiens) (UniProt P05177). Nature of the test: p450-cyp1a2 (AID 410; calls by dose curve; note: potency is the fitted concentration of half-maximal effect). The essentials:
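O-Demethylation of luciferin 6' methyl ether by human CYP1A2 is monitored as luciferase luminescence. Substrate sits at Km (100uM); enzyme is 20nM. Values are scaled to 57 uM furafylline as maximal inhibition.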

Test [2] has as its target Glucocorticoid receptor (Homo sapiens) (UniProt P04150). Nature of the test: GR-GFP Redistribution (AID 450;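 active = compounds whose dose series gives a full or clear partial fitted curve of increased nuclear translocation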; note: potency is the fitted concentration of half-maximal effect). The settings on record: U2OS GR-GFP nuclear translocation, laser cytometry, 2 h.
Test [3] has the same target. Nature of the test: GR-EFC Redistribution (AID 451; calls by dose curve; note: potency is the fitted concentration of half-maximal effect). The settings on record: CHO-K1 GR-EFC translocation, beta-gal luminescence, 2 h. The gist of the method: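 Translocation of GR-ED fusion to nuclear EA restores b-gal, read by luminescence after 1 h room-temperature detection. Engineered CHO-K1 biosensor cells, 1,000/well, exposed 2 h at 37 C to titrations up to 46 uM final.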

Test [4] has as its target Mitogen-activated protein kinase 10 (Mus musculus) (UniProt Q61831). Nature of the test: JNK3 AlphaScreen Assay (AID 530; active = well fitted curve in either direction with a large enough effect, not every such curve was filed as active;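 note: kinase came from lysate of stimulated human HepG2 cells; signal reports phosphorylation of biotinylated GST-cJun 1-79 at Ser73 with 10 µM ATP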). The essentials: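 qHTS titrations with 15 min compound pre-incubation before adding ATP (10 uM final). Read-out: AlphaScreen of Ser73-phosphorylated biotin-GST-cJun using HepG2 lysate JNK3 activated by IL-1β and TNFα.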
In general terms: Bead proximity is the source of the signal in Alpha formats.

Test [5] concerns the target Guanine nucleotide-binding protein G(i) subunit alpha-1 (Homo sapiens) (UniProt P63096). Nature of the test: qHTS Assay for Inhibitors of RGS12 GoLoco Motif Activity (Green Fluorophore) (AID 879).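 Note: negative values mean loss of peptide binding seen as reduced polarization.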 The essentials:
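A drop in FITC polarization marked displacement of the FITC-tagged RGS12 GoLoco peptide (10 nM) from Gαi1 (50 nM). Compounds were incubated 10 min at room temperature in Tris pH 7.5 buffer containing 150 mM NaCl, 0.1 mM GDP and 0.05% NP40; unlabeled peptide titration served as control.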
(In general: Quantitative high-throughput screening tests each substance at several concentrations.)

The nature of test [6]: qHTS Assay for Identification of Small Molecule Agonists for Thrombopoietin (TPO) Signaling Pathway (AID 917). The essentials: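 Luciferase reporter (Glycoprotein IIb promoter) in IL-3-deprived Ba/F3 cells carrying human TPO receptor; compounds co-added with 26 pM TPO, incubated 24 h, 37 C. Steadylite luminescence measured after 10 min.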
The target of test [7] is Muscarinic acetylcholine receptor M1 (Rattus norvegicus) (UniProt P08482). Nature of the test: qHTS Assay for Antagonists of Acetylcholine Muscarinic M1 Receptor: Measurement of IP-One Response (AID 944). Note: nearly all actives have a fitted effect of over 75% in size. The essentials:
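Antagonist mode with rat M1 receptor transfected into CHO cells. Compound is added first for 10 min, carbachol at its EC80 follows for 30 min, and lysis reagents then allow TR-FRET detection of accumulated IP1.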

Test [8] deals with Pyruvate kinase (Leishmania mexicana) (UniProt Q27686). Nature of the test: qHTS Validation Assay for Inhibitors of Leishmania Mexicana Pyruvate Kinase (AID 945). The essentials: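 qHTS eight-point titrations against 0.2 nM LmPYK (E451W) in imidazole buffer pH 7.2 with 0.5 mM PEP, 0.1 mM ADP; 1 h, room temperature. Readout: PKLight luminescence, normalized to neutral DMSO wells.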

Test [9] concerns the target Alpha-galactosidase A (Homo sapiens) (UniProt P06280). Nature of the test: Counterscreen for Glucocerebrosidase Inhibitors: qHTS Assay for Human alpha-Galactosidase at pH 4.5 (AID 992). The gist of the method: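 Fluorogenic 1536-well qHTS at pH 4.5 (citrate, Tween-20): 2 nM enzyme, 80 uM 4-MU-alpha-galactoside, 20 min room temperature, NaOH/glycine stop. Titration 0.7 nM to 77 uM, data normalized to no-enzyme and full-activity controls, Hill-fitted AC50.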
In general terms: Counterscreens check selectivity or assay interference.

In test [10] the target is alpha-glucosidase (Oryza sativa, rice) (UniProt Q653V4). Nature of the test: Counterscreen for Glucocerebrosidase Inhibitors: qHTS Assay for Rice alpha-Glucosidase at pH 5.0 (AID 997). The essentials: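 Endpoint fluorogenic assay at pH 5.0: compounds (0.7 nM to 77 uM) titrated against 4 nM rice enzyme and 400 uM 4-MU-alpha-glucoside for 20 min at room temperature; NaOH/glycine stop, read ex 365/em 440 nm, Hill-fitted AC50.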

Test [11] can be described thus: Cytometric Cell-Based qHTS for Inhibitors of the mTORC1 Signaling Pathway in MEF (Tsc2-/-, p53-/-) Cells (AID 2660).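 Note: Tsc2 and p53 null MEFs carrying empty vector with compound for 24 h; percent of cells above a phospho-rpS6 to PI ratio cutoff in each well.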 The essentials:
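Immunofluorescence qHTS of rpS6 Ser235/236 phosphorylation: MEFs (Tsc2-/-, p53-/-) treated 24 h, 37 C, in DMEM + 10% FBS. Alexa-488 signal normalized to PI count, referenced to rapamycin (7.5 nM) and DMSO; PI cell number recorded for viability.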

The nature of test [12]: High Content Imaging Cell-Based qHTS for Inhibitors of the mTORC1 Signaling Pathway in MEF (Tsc2-/-, p53-/-) Cells (AID 2666).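 Note: percent of cells scored positive for phospho-rpS6 Ser235/236 immunostaining by imaging.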 The settings on record: at 38.3 µM (top of the series). The gist of the method:
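Tsc2-/-, p53-/- MEFs (empty-vector stable) grown in DMEM + 10% FBS were exposed to compounds for 24 hrs at 37 degree Celsius, fixed, and stained with Alexa-488 anti-phospho-rpS6 Ser235/236 plus Hoechst. Imaging gave the percentage of positive cells per well.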

Test [13] can be described thus: High Content Imaging Cell-Based qHTS for Inhibitors of the mTORC1 Signaling Pathway in MEF Cells (AID 2667).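 Note: Tsc2-/- p53-/- MEFs stably re-expressing wild-type Tsc2 exposed 24 h.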 The essentials:
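Tsc2-/-, p53-/- MEFs stably re-expressing WT Tsc2, grown in DMEM + 10% FBS, were treated with compounds for 24 hrs at 37 degree Celsius, fixed, and stained with Alexa-488 phospho-rpS6 Ser235/236 antibody plus Hoechst; results given as % positive cells.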

Test [14] is described as follows: Cytometry Cell-Based qHTS for Inhibitors of the mTORC1 Signaling Pathway in MEF cells (AID 2668).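 Note: Tsc2-/- p53-/- mouse embryonic fibroblasts stably re-expressing wild-type Tsc2; percent cells positive for phospho-rpS6 Ser235/236 relative to propidium iodide stain.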 The essentials:
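Phospho-rpS6 (Ser235/236) immunofluorescence over PI signal, scored as % positive cells using thresholds from 7.5 nM rapamycin and DMSO wells, after 24 h compound exposure of WT-Tsc2-rescued Tsc2-/-, p53-/- MEFs. PI cell count recorded for viability.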

Test [15] addresses Ubiquitin carboxyl-terminal hydrolase 2 (Homo sapiens) (UniProt O75604). Nature of the test: qHTS Validation Assay for Inhibitors of Ubiquitin-specific Protease USP2a Using CHOP2 as the Reporter (AID 463106). The gist of the method:
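Readout was coupled fluorescence (Ex 485/Em 531 nm), read 60 min after adding 25 nM final Ub-CHOP2 and 25 nM reporter substrate. Beforehand, 10 nM final USP2 core had 30 min at RT with compound in pH 8.0 buffer. Curves were fitted after normalization to NEM and flagged for artifacts using time-zero reads.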

The target of test [16] is DNA polymerase III PolC-type (Bacillus subtilis (strain 168)) (UniProt P13267). Nature of the test: qHTS Validation Assay for the Inhibitors of DNA Replication in Gram-Positive Bacteria (AID 485295).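 Note: reconstituted holoenzyme with PolC plus beta clamp SSB and primase; PicoGreen fluorescence of double-stranded DNA made on primed circular M13 template.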 The gist of the method:
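Double-stranded DNA product detected by PicoGreen fluorescence after EDTA quench. Compound incubated with B. subtilis holoenzyme (PolC, beta subunit, SSB, primase) before substrate addition; primed replication of M13Gori with dNTPs and NTPs at room temperature; DMSO defines 0% inhibition.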

Test [17] has as its target Tumor susceptibility gene 101 protein (Homo sapiens) (UniProt Q99816). Nature of the test: qHTS Validation Assay for Iinhibitors of HIV-1 Budding by Blocking the Interaction of PTAP/TSG101 (AID 485342; calls by dose curve). The gist of the method:
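Fluorescence polarization of 50 nM FITC-PTAP peptide bound to 10 uM Tsg101 binding domain was read after 20 min room-temperature incubation with compounds, in 10 mM HEPES pH 7.5, 0.15 M NaCl, 0.01% Tween 20.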

Test [18] deals with Beta-2 adrenergic receptor (Homo sapiens) (UniProt P07550). Nature of the test: qHTS validation assay of beta-arrestin-biased ligands of beta2-adrenergic receptor (AID 485366). The essentials: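 Agonism was measured as beta-arrestin recruitment to recombinant beta2-AR, releasing tTA to drive luciferase. Cells were exposed for 18 hr at 37 degrees C to a series up to 46 microM. %Activity from corrected luminescence gave concentration-response curves.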

Unmarked numbers belong to inactive results. Results filed as inconclusive are left out. Activity calls are given as the source filed them. Unless noted, calls come from the whole dose curve; as a rule, active = well fitted curve in the direction sought with a large enough effect; inconclusive = small, poorly fitted or top-dose-only effect, or another doubt; inactive = no such curve, though single readings can be large; an effect the other way counts as inactive or inconclusive.

Chain of Glucocorticoid receptor (Homo sapiens) (P04150 whole entry, looked up, the tested form may be a part): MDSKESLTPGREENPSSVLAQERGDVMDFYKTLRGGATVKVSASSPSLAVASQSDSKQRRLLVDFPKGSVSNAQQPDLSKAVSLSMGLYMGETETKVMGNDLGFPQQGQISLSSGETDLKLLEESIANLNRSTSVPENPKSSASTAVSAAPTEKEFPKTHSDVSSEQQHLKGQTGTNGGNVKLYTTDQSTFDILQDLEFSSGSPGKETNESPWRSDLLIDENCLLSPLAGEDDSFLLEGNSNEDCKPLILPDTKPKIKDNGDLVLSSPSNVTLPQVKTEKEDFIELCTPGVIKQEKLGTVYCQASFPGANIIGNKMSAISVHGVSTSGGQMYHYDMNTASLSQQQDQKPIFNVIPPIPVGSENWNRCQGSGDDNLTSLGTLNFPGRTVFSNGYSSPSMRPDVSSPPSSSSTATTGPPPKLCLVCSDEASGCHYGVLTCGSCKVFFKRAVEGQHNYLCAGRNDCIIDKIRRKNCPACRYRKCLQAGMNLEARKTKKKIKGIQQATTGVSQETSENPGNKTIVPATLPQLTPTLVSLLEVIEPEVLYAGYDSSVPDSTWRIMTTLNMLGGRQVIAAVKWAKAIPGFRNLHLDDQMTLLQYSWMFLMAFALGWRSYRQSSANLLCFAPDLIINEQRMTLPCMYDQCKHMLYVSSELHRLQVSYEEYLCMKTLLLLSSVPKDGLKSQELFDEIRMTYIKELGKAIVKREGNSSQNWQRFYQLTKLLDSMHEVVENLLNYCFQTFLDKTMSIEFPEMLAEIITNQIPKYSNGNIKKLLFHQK
Chain of Beta-2 adrenergic receptor (Homo sapiens) (P07550 whole entry, looked up): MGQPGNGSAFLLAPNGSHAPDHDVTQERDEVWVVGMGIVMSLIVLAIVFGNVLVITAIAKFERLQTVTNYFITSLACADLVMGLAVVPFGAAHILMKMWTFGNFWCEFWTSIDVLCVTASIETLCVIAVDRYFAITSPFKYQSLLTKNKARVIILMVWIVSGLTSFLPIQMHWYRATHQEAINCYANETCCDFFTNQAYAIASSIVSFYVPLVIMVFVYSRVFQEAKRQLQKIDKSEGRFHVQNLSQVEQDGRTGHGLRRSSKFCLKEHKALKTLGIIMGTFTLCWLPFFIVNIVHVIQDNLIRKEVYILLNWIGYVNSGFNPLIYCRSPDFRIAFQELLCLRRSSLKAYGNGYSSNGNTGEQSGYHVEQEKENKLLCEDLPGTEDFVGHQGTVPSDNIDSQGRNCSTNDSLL
Chain of Pyruvate kinase (Leishmania mexicana) (Q27686 2-499 E452W): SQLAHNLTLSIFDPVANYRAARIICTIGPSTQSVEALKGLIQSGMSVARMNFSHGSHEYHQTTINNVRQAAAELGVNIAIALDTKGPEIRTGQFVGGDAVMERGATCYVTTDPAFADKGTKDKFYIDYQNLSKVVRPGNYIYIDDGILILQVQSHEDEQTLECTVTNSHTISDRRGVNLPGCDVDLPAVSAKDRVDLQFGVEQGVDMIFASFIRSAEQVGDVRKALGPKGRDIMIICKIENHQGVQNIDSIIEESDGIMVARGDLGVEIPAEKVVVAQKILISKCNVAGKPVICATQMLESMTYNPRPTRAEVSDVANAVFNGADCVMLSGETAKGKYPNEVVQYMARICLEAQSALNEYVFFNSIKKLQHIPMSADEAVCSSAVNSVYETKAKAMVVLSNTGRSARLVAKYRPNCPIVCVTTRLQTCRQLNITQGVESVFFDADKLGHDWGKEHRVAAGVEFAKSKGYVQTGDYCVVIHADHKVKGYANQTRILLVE
Chain of Cytochrome P450 1A2 (Homo sapiens) (P05177 whole entry, looked up): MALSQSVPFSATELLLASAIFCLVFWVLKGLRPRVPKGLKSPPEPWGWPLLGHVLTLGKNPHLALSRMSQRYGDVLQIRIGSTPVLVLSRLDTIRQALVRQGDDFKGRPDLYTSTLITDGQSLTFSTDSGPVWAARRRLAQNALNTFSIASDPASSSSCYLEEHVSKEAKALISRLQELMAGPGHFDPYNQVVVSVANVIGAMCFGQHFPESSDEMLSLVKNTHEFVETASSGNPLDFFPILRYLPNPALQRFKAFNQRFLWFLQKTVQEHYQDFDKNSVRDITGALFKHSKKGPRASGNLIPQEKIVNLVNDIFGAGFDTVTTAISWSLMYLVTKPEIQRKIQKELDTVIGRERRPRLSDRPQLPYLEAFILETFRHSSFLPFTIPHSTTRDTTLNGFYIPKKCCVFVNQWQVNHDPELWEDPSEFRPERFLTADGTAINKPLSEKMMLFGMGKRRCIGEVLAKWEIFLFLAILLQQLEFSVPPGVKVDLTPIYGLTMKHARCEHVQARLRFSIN
Chain of Alpha-galactosidase A (Homo sapiens) (P06280 whole entry, looked up): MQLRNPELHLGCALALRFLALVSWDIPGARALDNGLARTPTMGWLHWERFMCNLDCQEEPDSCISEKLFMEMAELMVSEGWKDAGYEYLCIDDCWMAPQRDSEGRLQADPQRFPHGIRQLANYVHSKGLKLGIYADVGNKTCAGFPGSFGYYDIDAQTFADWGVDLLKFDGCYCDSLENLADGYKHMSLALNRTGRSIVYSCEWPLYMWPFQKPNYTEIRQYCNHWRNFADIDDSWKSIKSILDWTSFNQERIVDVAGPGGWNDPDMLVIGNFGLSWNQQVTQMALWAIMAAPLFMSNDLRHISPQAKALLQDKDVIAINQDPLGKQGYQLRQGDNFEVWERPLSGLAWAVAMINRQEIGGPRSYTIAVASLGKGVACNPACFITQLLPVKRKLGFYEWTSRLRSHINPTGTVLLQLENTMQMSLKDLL
Chain of Muscarinic acetylcholine receptor M1 (Rattus norvegicus) (P08482 whole entry, looked up): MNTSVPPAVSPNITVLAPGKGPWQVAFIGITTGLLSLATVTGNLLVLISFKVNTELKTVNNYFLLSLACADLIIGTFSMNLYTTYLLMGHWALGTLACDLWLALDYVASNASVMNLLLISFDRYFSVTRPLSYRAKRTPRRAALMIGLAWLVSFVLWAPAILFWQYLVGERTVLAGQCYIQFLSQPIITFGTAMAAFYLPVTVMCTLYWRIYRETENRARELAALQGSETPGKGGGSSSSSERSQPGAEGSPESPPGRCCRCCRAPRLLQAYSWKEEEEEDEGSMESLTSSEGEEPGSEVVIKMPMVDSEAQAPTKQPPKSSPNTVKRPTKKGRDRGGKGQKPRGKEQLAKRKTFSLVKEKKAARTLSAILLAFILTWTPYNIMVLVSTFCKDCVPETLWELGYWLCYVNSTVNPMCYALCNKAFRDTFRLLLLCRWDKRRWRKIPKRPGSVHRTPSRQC
Chain of Tumor susceptibility gene 101 protein (Homo sapiens) (Q99816 whole entry, looked up, the tested form may be a part): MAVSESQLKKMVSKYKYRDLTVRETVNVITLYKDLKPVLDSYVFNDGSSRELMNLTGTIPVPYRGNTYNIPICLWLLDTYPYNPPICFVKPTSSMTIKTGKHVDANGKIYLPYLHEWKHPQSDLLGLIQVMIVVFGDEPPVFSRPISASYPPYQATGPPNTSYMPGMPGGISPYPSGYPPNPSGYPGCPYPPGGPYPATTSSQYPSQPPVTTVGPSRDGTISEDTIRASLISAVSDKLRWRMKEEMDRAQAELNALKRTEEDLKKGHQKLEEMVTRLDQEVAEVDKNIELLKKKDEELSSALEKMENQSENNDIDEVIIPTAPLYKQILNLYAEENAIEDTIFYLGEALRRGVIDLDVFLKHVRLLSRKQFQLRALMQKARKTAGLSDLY
Chain of Guanine nucleotide-binding protein G(i) subunit alpha-1 (Homo sapiens) (P63096 whole entry, looked up): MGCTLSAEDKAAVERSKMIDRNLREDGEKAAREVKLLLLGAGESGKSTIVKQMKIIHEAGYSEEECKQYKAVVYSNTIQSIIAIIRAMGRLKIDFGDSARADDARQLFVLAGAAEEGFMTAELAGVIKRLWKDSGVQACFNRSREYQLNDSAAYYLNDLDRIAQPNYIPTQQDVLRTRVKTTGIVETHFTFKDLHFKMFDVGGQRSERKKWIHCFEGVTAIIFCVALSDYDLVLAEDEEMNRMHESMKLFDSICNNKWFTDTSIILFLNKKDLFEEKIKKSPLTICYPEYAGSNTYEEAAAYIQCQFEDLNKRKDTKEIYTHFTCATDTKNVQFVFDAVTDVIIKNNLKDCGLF
Chain of Ubiquitin carboxyl-terminal hydrolase 2 (Homo sapiens) (O75604 whole entry, looked up): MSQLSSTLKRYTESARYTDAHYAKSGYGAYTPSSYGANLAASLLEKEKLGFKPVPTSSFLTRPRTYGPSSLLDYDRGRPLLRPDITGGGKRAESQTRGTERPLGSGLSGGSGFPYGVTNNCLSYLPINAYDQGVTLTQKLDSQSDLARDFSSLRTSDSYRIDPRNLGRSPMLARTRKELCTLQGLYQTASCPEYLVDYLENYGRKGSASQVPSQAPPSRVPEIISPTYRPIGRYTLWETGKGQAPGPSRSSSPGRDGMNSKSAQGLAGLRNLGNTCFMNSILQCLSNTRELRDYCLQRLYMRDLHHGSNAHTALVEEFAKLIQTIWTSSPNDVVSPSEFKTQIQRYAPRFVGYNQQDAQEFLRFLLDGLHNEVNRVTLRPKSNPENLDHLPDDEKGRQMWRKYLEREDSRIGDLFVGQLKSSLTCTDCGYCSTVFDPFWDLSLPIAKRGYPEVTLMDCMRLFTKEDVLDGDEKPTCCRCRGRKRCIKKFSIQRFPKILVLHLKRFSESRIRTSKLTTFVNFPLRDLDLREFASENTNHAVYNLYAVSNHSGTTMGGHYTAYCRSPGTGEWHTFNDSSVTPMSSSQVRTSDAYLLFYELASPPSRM

In the case of `CC[C@@H](CO)Nc1nc(NCc2ccccc2)c2ncn(C(C)C)c2n1`, the Potency in [1] was 12.6 µM (active); in test [2], above 46 µM; in [3] it was above 46 µM. For the same compound, the Potency result in test [4], in test [7] and in test [10] was “inactive” each time. The call in test [5], in test [6], in test [8], in [9], in [11] and in test [12] was inactive. Further, the result in test [13], in test [14], in test [15], in test [16], in test [17] and in test [18] was inactive.

The values are drawn from PubChem BioAssay (NCATS).
